Shown are actives, neighbours in structure and some others; about 1.5% of the full set was active somewhere.
ALOX12 inh: Primary qHTS assay for inhibitors of human arachidonate 12S-lipoxygenase (ALOX12): Round 2; Potency, µM (doses to about 108 µM), without a hit: top-dose activity change, negative = inhibition, usual class: inhibitors; purified 12hLO, xylenol orange hydroperoxide absorbance; actives 1.1% (n = 580,000); Polyunsaturated fatty acid lipoxygenase ALOX12 (Homo sapiens), P18054; AID 1671190, 2021; further: potency means the concentration at half of the fitted maximal effect; on the % scale 0 is the no-effect control and ±100 the full control effect
Target sequence (P18054 whole entry, looked up): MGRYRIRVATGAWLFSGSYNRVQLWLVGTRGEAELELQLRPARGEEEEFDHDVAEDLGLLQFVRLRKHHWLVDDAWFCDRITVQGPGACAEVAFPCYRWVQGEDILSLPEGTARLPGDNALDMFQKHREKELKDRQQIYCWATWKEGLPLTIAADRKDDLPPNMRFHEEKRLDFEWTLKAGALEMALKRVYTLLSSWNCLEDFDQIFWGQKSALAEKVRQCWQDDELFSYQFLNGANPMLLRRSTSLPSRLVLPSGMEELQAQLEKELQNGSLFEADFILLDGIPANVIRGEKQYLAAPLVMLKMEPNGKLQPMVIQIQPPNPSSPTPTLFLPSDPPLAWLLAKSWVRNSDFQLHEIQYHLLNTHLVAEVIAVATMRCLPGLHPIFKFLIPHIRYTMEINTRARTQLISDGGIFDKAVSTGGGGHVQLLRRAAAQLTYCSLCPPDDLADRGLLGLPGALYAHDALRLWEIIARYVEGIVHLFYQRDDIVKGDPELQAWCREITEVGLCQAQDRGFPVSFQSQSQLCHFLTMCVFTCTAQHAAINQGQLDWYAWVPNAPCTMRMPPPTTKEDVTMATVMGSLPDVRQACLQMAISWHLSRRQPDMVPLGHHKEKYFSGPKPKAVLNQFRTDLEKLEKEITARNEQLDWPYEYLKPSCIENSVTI
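Hydroperoxide product was detected by ferrous iron/xylenol orange as the 573 to 405 nm absorbance ratio. Arachidonic acid at 40 uM (final) was turned over for 30 min at room temperature by 150 nM human 12hLO, pH 7.0 Hepes buffer, after 15 min compound preincubation.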
IL2 activator: qHTS of IL-2 Activators; IL-2 activation reporter assay, cell-based qHTS; stimulated with anti-CD3/CD4/CD28 beads; in transgenic mouse T cells; activation, % (series mostly up to about 46 µM); actives 0.065% (n = 360,000); AID 652025, 2013; in the data active means activation above about 50%; inconclusive means mostly about 30% to 49%; further: 0% is about no effect
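EGFP and DsRed fluorescence is measured by plate cytometry in unstimulated transgenic mouse T cells exposed to compound for 60 minutes, then stimulated 18 hours at 37 degrees C with anti-CD3/anti-CD4 beads plus anti-CD28.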
a7 integrin act: qHTS for Activators of Integrin-Mediated Alleviation for Muscular Dystrophy | Potency, µM (doses to about 38.3 µM), for the others: at the highest dose activation, most hits filed as activators | AID 624291, 2012 | actives 0.064% (n = 350,000) | alpha7betagal myoblasts, beta-gal FDG fluorescence, 48 h;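 further: potency means the concentration at half of the fitted maximal effect; 100% = response of the positive control SU9516; nearly all actives have a fitted effect of over 60% in size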
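alpha7betagal+/- myoblasts (passage 13, 250/well) treated 48 h at 37C with compounds at 1:260 dilution of DMSO stock. Lysed, then beta-galactosidase activity read as FDG fluorescence (ex 480/em 540) after 30 min, with pre-read for autofluorescence.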
uPA surface inh: qHTS for Inhibitors of Cell Surface uPA Generation. cell surface uPA generation assay, qHTS. Potency, µM (doses to about 38.3 µM), for the others: top-dose activity change, negative = inhibition, usual class: inhibitors. actives 0.31% (n = 330,000); active means well fitted inhibition curve with a large enough effect; inconclusive means small, poorly fitted or top-dose-only effect; inactive means no such curve, though single readings can be large or run the other way; tested in mouse RAW 264.7 cells; further: potency means the concentration at half of the fitted maximal effect; on the % scale 0 is the no-effect control and ±100 the full control effect; nearly all actives have a fitted effect of over 55% in size
Nrf2 ARE act: qHTS of Nrf2 Activators; Potency, µM (titrated, usually from 46.1 µM), inactives show at the top dose activation, most hits filed as activators; AID 624171, 2012; AREc32 ARE-luciferase reporter (MCF7-derived line), luminescence, 24 h; actives 0.31% (n = 410,000); further: potency means the concentration at half of the fitted maximal effect; % of control where 0% means no effect; nearly all actives have a fitted effect of over 65% in size
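AREc32 cells carrying an ARE-driven firefly luciferase, 1000 cells/well in OPTI-MEM with 5% FBS, dosed after overnight attachment and incubated 24 hr at 37 deg C. Steady-Glo luminescence read after 30 min at RT.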
* hit, by the source's call; [ ] = another dose, or the depositor's remark. Unless noted, the call rests on the fitted dose curve; in most records, active means well fitted curve in the direction sought with a large enough effect; inconclusive means small, poorly fitted or top-dose-only effect, or another doubt; inactive means no such curve, though single readings can be large; an effect the other way counts as inactive or inconclusive.

For Cc1ccc(NC(=O)C(C)SC(c2ccc(F)cc2)c2ccc(F)cc2)c(C)c1 (configuration not stated) the results were ALOX12 inh -18%.
For Cc1ccc(S(=O)(=O)Oc2ccc3c(c2)O/C(=C\c2ccccc2C)C3=O)cc1 the results were ALOX12 inh -19%.
COc1ccccc1Nc1nc(-c2sc(NC(=O)C(C)(C)C)nc2C)cs1 was read as ALOX12 inh inconclusive, IL2 activator 1, a7 integrin act -11%, uPA surface inh 5.6µM* and Nrf2 ARE act 1%.
Screening CCn1nccc1C(=O)N1CCC2(CC1)NC(=O)N(c1ccccc1)N2 returned ALOX12 inh 5.6µM*.
CCc1ccccc1NC(=O)c1cc(C2CC2)nc2ccccc12 was read as ALOX12 inh -5%.
CN(Cc1ccccc1)C(=O)C[C@@H]1O[C@H](CNC(=O)Nc2cccc(F)c2)[C@@H](O)[C@H]1O was read as ALOX12 inh -4%[176 µM].
For c1ccc(-c2cc(-c3ccc(N4CCOCC4)cc3)nc3ccccc23)cc1 the results were ALOX12 inh -13%, IL2 activator -2, a7 integrin act 11%, uPA surface inh -4% and Nrf2 ARE act 1%.
Screening Brc1cccc(-c2nnc(-c3ccccc3)o2)c1 returned ALOX12 inh -27%, IL2 activator 0, a7 integrin act 2%, uPA surface inh -4% and Nrf2 ARE act 3.2µM*.
Cn1c(CC(=O)Nc2ccccc2)cc2ccccc21 was read as ALOX12 inh 5%, IL2 activator 0, a7 integrin act -3%, uPA surface inh 4.5µM* and Nrf2 ARE act 6%.
For O=C(CCS(=O)(=O)c1cc2c3c(c1)CCN3C(=O)CC2)Nc1ccc(F)c(Cl)c1 the results were ALOX12 inh 14µM*.
For COC(=O)c1cc(-c2ccco2)nc2c(Cl)cccc12 the results were ALOX12 inh 22µM*.
For c1cncc(-c2cncnc2NC2CCNCC2)c1 the results were ALOX12 inh 7.9µM*.
`Cc1ccc(O)c(NC(=O)c2ccco2)c1` gave ALOX12 inh -2%, IL2 activator 0, a7 integrin act 0%, uPA surface inh -1% and Nrf2 ARE act inconclusive.
Screening CNS(=O)(=O)c1ccc(Nc2c(C)nn(C)c2C)c([N+](=O)[O-])c1 returned ALOX12 inh -24%.
CCc1cccc(CC)c1NC(=O)CN1C(=O)C(=O)c2ccccc21 was read as ALOX12 inh -8% and Nrf2 ARE act 3%.
`O=C(NCC1(c2ccccc2)CCC1)c1n[nH]c(=O)c2ccccc12` gave ALOX12 inh 3%.
Cn1c(-c2ccc(Br)cc2)cnc1NCc1ccc(C#N)cc1 was read as ALOX12 inh 2.5µM*, IL2 activator 0, a7 integrin act 36%, uPA surface inh -6% and Nrf2 ARE act 10%.
Cc1cccc(NC(=S)NCCc2ccccc2)n1 was read as ALOX12 inh 20µM*, IL2 activator 1, a7 integrin act 13%, uPA surface inh 0% and Nrf2 ARE act 4%.
`CC(C)NC(=O)c1ccc2c(c1)nc1n2CCN(CCc2ccccc2)C1` gave ALOX12 inh -6%.
Screening COc1cc(/C=C(/C#N)C(=O)c2c(Cl)cccc2Cl)cc(OC)c1 returned ALOX12 inh 28µM*.
Screening O=C(c1ccccc1)N1CCC(c2n[nH]c(=O)n2-c2ccccc2)CC1 returned ALOX12 inh 19%.
For Nc1nc2c(c(=O)[nH]1)CCN(C(=O)CC(c1ccccc1)c1ccco1)C2 (configuration not stated) the results were ALOX12 inh 68%.
`O=C1NCCC[C@@H]1NC(=O)[C@@H]1CN(C(=O)C2CCCCC2)CCN1C(=O)c1cccc(F)c1` gave ALOX12 inh -38%.
For CCN1C(=NCCc2ccc(Br)cc2)N[C@@H](c2ccccc2)[C@H](C(=O)OC)[C@H]1C the results were ALOX12 inh 45µM*, IL2 activator -1, a7 integrin act -43%, uPA surface inh -1% and Nrf2 ARE act -1%.
Screening CC1CCc2c(c(-c3ccc(O)cc3)nc3ccc4ccccc4c23)C1 (configuration not stated) returned ALOX12 inh -5%.
`Cc1noc(/C=C/c2cccnc2)c1[N+](=O)[O-]` gave ALOX12 inh 3%, IL2 activator -2, a7 integrin act inconclusive, uPA surface inh 7.9µM* and Nrf2 ARE act 14%.
COc1ccc(NC(=O)c2ccco2)cc1NC(=O)c1ccco1 was read as ALOX12 inh 0%, IL2 activator 0, a7 integrin act 28%, uPA surface inh -2% and Nrf2 ARE act 3%.
For COc1cccc(CN2CCC(N3Cc4cnc(C)n4C3=O)CC2)c1 the results were ALOX12 inh 1%[176 µM].
For CN1CCN(C(=O)c2cc3c(c(-c4cccc(Br)c4)n2)[C@@H](CCO)N(S(=O)C(C)(C)C)C3)CC1 (some centres not stated) the results were ALOX12 inh inconclusive, IL2 activator 0 and Nrf2 ARE act 0%.
Cc1oc(-c2nc(C#N)c(N3CCOCC3)o2)cc1S(=O)(=O)N1CCCCC1 was read as ALOX12 inh -2%.
Screening Cc1cc2oc(=O)cc(CN3CCN(C)CC3)c2cc1Cl returned ALOX12 inh -25%.
For CCN1C(=O)C2CC3(CCN(C(=O)CC(C)C)CC3)CN2C1=O (configuration not stated) the results were ALOX12 inh 41%.
NC(=O)c1cc(NC(=O)c2cc(Br)c(Br)s2)cc(C(N)=O)c1 was read as ALOX12 inh -13%, IL2 activator 0, a7 integrin act 4%, uPA surface inh 7% and Nrf2 ARE act 4%.
O=C(CSc1nnc(-c2ccccc2Cl)o1)Nc1ccccn1 was read as ALOX12 inh 4%, IL2 activator -2, a7 integrin act 3%, uPA surface inh 10µM* and Nrf2 ARE act 3%.
For CCOC(=O)C1=C(C)NC(=O)CC1c1ccccc1 (configuration not stated) the results were ALOX12 inh -1%, IL2 activator -1, a7 integrin act 5%, uPA surface inh 1% and Nrf2 ARE act -1%.
